Laboratory results taken from PubChem BioAssay AID1461 (National Center for Advancing Translational Sciences (NCATS), 2008).
Among all 220,000 compounds or so, about 2,300 (1%) were called active. Roughly 6% stayed inconclusive and do not appear here. This excerpt belongs to a sample that is enriched for actives. Values without a mark were called inactive. Calls follow the shape of the dose curve; as a rule, active = well fitted inhibition curve with a large enough effect; inconclusive = small, poorly fitted or top-dose-only effect, or effect the other way; inactive = no such curve, though single readings can be large or run the other way.

These compounds were tested against Neuropeptide S receptor (Homo sapiens) (UniProt Q6W5P4) (assay: qHTS Assay for Antagonists of the Neuropeptide S Receptor: cAMP Signal Transduction). Conditions: CHO-NPSR cells, cAMP TR-FRET, antagonist mode; series mostly up to 38.3 µM; activity change, negative = inhibition: at the top concentration.
From the text: NIH Chemical Genomics Center [NCGC] NIH Molecular Libraries Probe Production centers Network [MLPCN] MLPCN Grant: X01-DA026210-01 Assay Submitter (PI): Heilig, Markus Alexander NCGC Assay Overview: Neuropeptide S receptor (NPSR), previously known as GPR154, is a recently de-orphanized G protein coupled receptor. Its endogenous ligand is the 20 amino acids peptide Neuropeptide S (NPS). […] NPS and its receptor are found in various tissues. Specifically they are highly expressed in brain areas that have been implicated in modulation of arousal, stress and anxiety. Central administration of NPS in mice produces an unusual profile of activity by inducing wakefulness and arousal, while at the same time suppressing anxiety. Therefore, NPSR may represent a novel drug target for the treatment of sleep and anxiety disorders. To identify NPSR antagonists, we developed a cell-based cAMP assay. NPS can stimulate the production of cAMP in Chinese hamster ovary cells stably expressing NPS receptor. This change in intracellular cAMP level can be detected by a homogeneous LANCE cAMP assay based on the TR-FRET (time resolved fluorescence resonance energy transfer) between a europium-labeled cAMP tracer complex and a cAMP-specific antibody labeled with Alexa Fluor 647. The europium-labeled cAMP tracer complex is formed by the tight interaction between Biotin-cAMP (b-cAMP) and streptavidin labeled with Europium-W8044 chelate (Eu-SA). Light pulse at 320 nm excites the europium of the cAMP tracer and the energy emitted is transferred to the Alexa molecule bound to the cAMP antibody, generating a TR-FRET signal at 665 nm. Residual energy from the europium will produce a light at 620 nm. The native unlabeled cAMP from cell lysates competes with the europium-cAMP tracer for antibody binding and reversely reduces the emission signal of Alexa by interrupting FRET between the two labeled molecules. Both emission signals from the FRET donor (620 nm) and the acceptor (665 nm) can be detected by a plate reader in the TRF mode. Expression of result in fluorescence ratio (665 nm/620 nm) helps to normalize differences due to cell density and reagent dispensing. This assay was successfully optimized to a 1536-well plate format.
NCGC Assay Protocol Summary: A Chinese hamster ovary (CHO) cell line stably expressing the NPS receptor (CHO-NPSR) was obtained from Dr. Heilig lab at NIAAA and maintained in F-12 Kaighn's media (Invitrogen, Carlsbad, CA, 21127) supplemented with 10 % FBS, 100 units/ml penicillin, 100 ug/ml streptomycin and 250 ug/ml geneticin at 37C, 5% CO2 in a humidified atmosphere. Before the assay, aliquots of cells were frozen and stored at -135C. The assay was performed in 1536-well format. Data are reported for both the ratio of the two emission wavelengths, and also for the component 'donor' channel, Em2=620. Data were normalized to the controls for basal activity (DMSO only) and 100% inhibition (No NPS control). IC50 values were determined from concentration-response data modeled with the standard Hill equation. NPS 1536-well assay protocol: (1) Fresh or frozen CHO-NPSR cells were suspended in F-12 Kaighn's media supplemented with 10 % FBS, 100 units/ml penicillin and 100 ug/ml streptomycin. Cells were plated at 4 ul/well (1200 cells) to white, tissue culture treated 1536-well plates, and then cultured at 37C, 5 % CO2 for 16 to 30 hours. (2) Add 23 nl/well of compound in DMSO solution. The final titration for each compound was between 0.6 nM and 46 uM. (3) Add 1 ul of stimulation reagent (1X HBSS buffer, 5 mM HEPES, 0.1% BSA, 500 uM RO-201724 (Sigma-Aldrich, B8279), 1.5% Alexa 647-labeled anti-cAMP antibody (from Perkin Elmer), 100 nM NPS) (4) Incubation at 37C, 5 % CO2 for 60 min. (5) Add 1 ul/well detection reagent. Detection reagent was prepared by adding biotin labeled cAMP (4%), streptavidin labeled with Europium-W8044 chelate (1.33%) and TritonX-100 (1%) to detection buffer. […]
% is scaled to controls: 0 for no effect and ±100 for the full control effect; potency is read from the fitted curve at half-maximal effect.
Also: nearly all actives have a fitted effect of over 50% in size.

Neuropeptide S receptor (Homo sapiens), sequence (Q6W5P4 whole entry, looked up): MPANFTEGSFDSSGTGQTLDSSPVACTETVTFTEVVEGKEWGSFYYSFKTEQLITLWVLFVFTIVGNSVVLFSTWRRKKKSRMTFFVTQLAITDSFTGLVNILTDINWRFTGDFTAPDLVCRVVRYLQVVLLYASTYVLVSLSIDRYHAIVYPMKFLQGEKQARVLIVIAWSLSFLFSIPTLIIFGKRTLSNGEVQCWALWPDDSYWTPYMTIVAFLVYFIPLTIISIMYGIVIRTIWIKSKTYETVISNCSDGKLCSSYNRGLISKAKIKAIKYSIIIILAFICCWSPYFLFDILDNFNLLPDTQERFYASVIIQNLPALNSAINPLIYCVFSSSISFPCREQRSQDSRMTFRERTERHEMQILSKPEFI

| Structure (SMILES) | activity change, negative = inhibition | Potency |
| --- | --- | --- |
| O=C(Nc1ccccc1)O/N=C1/CCCc2occc21 | 2.04% | – |
| C/C(=N\OCC(=O)O)c1ccc(Cl)cc1 | 9.86% [at 7.67 µM] | – |
| CC(=O)Nc1ccc(NC(=O)CSc2ncnc3c2cnn3Cc2ccccc2)cc1 | 4.76% | – |
| Cc1nn(-c2ccccn2)c2c1C(c1ccncc1)C1=C(CC(C)(C)CC1=O)N2 (stereo unspecified) | -14.2% [at 46.1 µM] | – |
| CCOc1ccc(-c2n[nH]c(C)c2-c2ccccn2)c(O)c1 | -0.578% | – |
| O=C(NCc1ccccn1)c1cc(Br)ccc1Cl | 7.75% | – |
| Cc1cccc(NC(=O)c2sc(-c3ccccc3)nc2-c2ccc([N+](=O)[O-])cc2)c1 | -3.9% | – |
| C/C(Cc1ccccc1)=N\NC(=O)CNC(=O)c1ccc2c(c1)OCCO2 | 4.68% | – |
| COc1cc(C(CCN2CCN(c3ccccc3)CC2)c2c(OC)cc(OC)c3ccc(=O)oc23)cc(OC)c1OC (stereo unspecified) | – | 10 µM (active) |
| CCC(C)N1C(=S)SC(C)(C)C1N(O)C(=O)NC1CCCCC1 (stereo unspecified) | -8.21% | – |
| O=C(CSc1nc2ccccc2s1)Nc1ccc(C(=O)O)cc1 | -10.3% | – |
| C=CCNC(=O)CSc1nc2scc(-c3ccco3)c2c(=O)n1CC=C | -7.73% | – |
| Cc1ccc(C)c(S(=O)(=O)N2CC(=O)Nc3ccccc32)c1 | -7.92% [at 46.1 µM] | – |
| Cc1ccc(C2C3=C(Nc4[nH]n(-c5ccccc5)c(=O)c42)c2ccccc2C3=O)cc1 (stereo unspecified) | -43.2% | – |
| CSc1c(SCc2ccccc2)cnn(Cc2ccccc2)c1=O | – | 10 µM (active) |
| Cc1noc(C)c1S(=O)(=O)Nc1cc(C(F)(F)F)ccc1N1CCOCC1 | 8.56% | – |
| O=C(O)CCC(=O)Nc1nc2ccc([N+](=O)[O-])cc2s1 | 36.1% | – |
| Cc1ccc(-c2csc(NC(=O)c3cccs3)n2)cc1 | -24.1% [at 46.1 µM] | – |
| CC(C)n1c(CN2CCN(Cc3ccccc3)CC2)nc2ccccc21 | 15.9% | – |
| CCN(CC)P(=O)(Nc1ccc(SC(F)F)cc1)c1ccc(N(C)C)cc1NC(=O)c1ccco1 (stereo unspecified) | – | 5.01 µM (active) |
| CC(C)OP(=O)(OC(C)C)C(Nc1ccccc1)c1cccc([N+](=O)[O-])c1 (stereo unspecified) | -43.6% | – |
| CCN1CCN(c2ccc([N+](=O)[O-])cc2C(=O)c2ccc(Cl)cc2)CC1 | -24.6% [at 46.1 µM] | – |
| Cc1ccc2cc(/C=N/Nc3ccc(C(=O)O)cc3)c(Cl)nc2c1 | -22.4% | – |
| Cc1ccc(C(=O)NNC2=Nc3cc([N+](=O)[O-])ccc3OC2)cc1 | -1.29% [at 7.67 µM] | – |
| CCCc1nc2c(C)cc(-c3nc4ccccc4n3C)cc2n1Cc1ccc(-c2ccccc2C(=O)O)cc1 | – | 1.26 µM (active) |
| O=C(CC(=O)Nc1ccc(Cl)c(Cl)c1)N/N=C/c1ccc(O)cc1 | 17.9% | – |

| Structure (SMILES) | activity change, negative = inhibition | Potency |
| --- | --- | --- |
| Cc1ccc(C)c2[nH]c(=O)c(CN(Cc3cccnc3)C(=S)NCc3ccco3)cc12 | -30.5% | – |
| COc1ccc(C2/C(=C(/O)c3ccccc3)C(=O)C(=O)N2c2ncccn2)cc1OC (stereo unspecified) | 1.24% | – |
| CC1CC2=C(CC1/C=N/NC(N)=S)C(C)(C)CCC2 (stereo unspecified) | – | 12.6 µM (active) |
| COc1cccc(Nc2nc(N)c([N+](=O)[O-])c(NCc3ccco3)n2)c1 | -26.4% | – |
| COC(C[C@@H](O)[C@H](C)[C@H](O)COCc1ccccc1)OC | 21.1% | – |
| O=C(NC(Nc1nc2ccc([N+](=O)[O-])cc2s1)(C(F)(F)F)C(F)(F)F)c1ccccc1 | – | 3.98 µM (active) |
| CCOC(=O)CC1C(=O)NCCN1c1nc2c(C)cccn2c(=O)c1/C=C1\SC(=S)N(C(C)CC)C1=O (stereo unspecified) | – | 12.6 µM (active) |
| CCCN(CCC)S(=O)(=O)c1ccc(C(=O)N2CC3CCC(CC3)C2)cc1 | 59.1% | – |
| COC(=O)c1cn(C(=O)c2ccc(Cl)cc2)c2ccccc12 | -27% | – |
| CCOC(=O)CC1C(=O)NCCN1C(=O)COc1ccc(Br)cc1C (stereo unspecified) | 2.52% [at 46.1 µM] | – |
| Cc1oc(C(N)=O)cc1COc1ccc(C(N)=O)cc1 | 11.4% | – |
| O=c1[nH]nc(SCCS(=O)(=O)c2ccc(F)cc2)n1-c1ccccc1C(F)(F)F | 13.4% | – |
| CC(=O)NCc1ccc(S(=O)(=O)NC2CCN(Cc3ccccc3)CC2)cc1 | 23.9% | – |
| CC(C)Cn1c(CN(Cc2ccccc2)Cc2ccccc2)nc2c1c(=O)n(C)c(=O)n2C | – | 12.6 µM (active) |
| COCc1cc(=O)[nH]c(-c2ccc(C(F)(F)F)cc2)n1 | -8.06% | – |
| Cc1ccc(CSCC(N)C(=O)O)cc1 (stereo unspecified) | 22.8% | – |
| O=C(Nc1cccnc1Oc1ncnc2cc(Cl)ccc12)c1ccc(F)cc1 | 4.01% | – |
| COc1ccc(CN2CCOC2=O)cc1OC | -18.3% | – |
| Brc1ccc2ncnc(NCc3cccnc3)c2c1 | 48.1% | – |
| COc1ccc(/C(O)=C2/C(=O)C(=O)N(c3nc(C)c(C)s3)C2c2ccco2)cc1 (stereo unspecified) | – | 10 µM (active) |
| O=C(NCC(c1cccs1)N1CCOCC1)c1cc(-c2ccccn2)nc2ccccc12 (stereo unspecified) | 7.93% | – |
| O=C(Cn1nnc(N2CCCCC2)n1)c1ccc(Cl)c(Cl)c1 | 3.87% | – |
| O=C(Nc1nc2ccc([N+](=O)[O-])cc2s1)c1ccncc1 | -23.6% | – |
| COc1ccc(C(=O)C2CCCN(Cc3ccc4nonc4c3)C2)c(C)c1 (stereo unspecified) | -40.1% | – |
| O=C(Cn1cnc2cc([N+](=O)[O-])ccc2c1=O)NC(=O)NCc1ccccc1 | 10.6% | – |
